# In PubChem BioAssay AID1259421 (Broad Institute, 2018):
# Values joined by “and” are separate entries in the source; they are usually repeats but may differ in a detail not shown here. Identical values can stand only once. Among all 6,400 compounds or so, about 610 (9.5%) were called active. Cut-off read from the data, not from the text of the source: active = activity change below about -70%; inconclusive = no clear call, values can overlap the other calls; inactive = above that. Shown is part of a subset that was picked to be rich in actives. Where a structure was tested more than once in an assay, its records may differ in their call.
# Assay: T. gondii ME49Luc in HeLa cells, luciferase assay, 72 h, no IFN-y (AID 1259421)
# Conditions: stronger effect = lower value, concentration not given here
row,SMILES,"activity change, negative = inhibition"
1,N[C@@H](C(=O)O)C1=CCC=CC1,-2.48% (inactive)
2,COc1ccc(-c2coc3cc(O)ccc3c2=O)c(O)c1O,2.93% (inactive)
3,C[C@@H]1CC2C3CCC4=CC(=O)C=C[C@]4(C)[C@@]3(F)[C@@H](O)C[C@]2(C)[C@@]1(O)C(=O)COP(=O)(O)O (stereo partly drawn),0.571% (inactive) and -5.12% (inactive)
4,C[C@@H]1CCCN1CCc1cc2cc(-c3ccc(C#N)cc3)ccc2o1,3.6% (inactive)
5,COc1cc(NS(C)(=O)=O)ccc1Cc1c2ccccc2nc2ccccc12,-78.8% (active)
6,O=C(CS(=O)Cc1ccco1)NC/C=C\COc1cc(CN2CCCCC2)ccn1 (stereo not drawn),8.76% (inactive)
7,COc1c(O)cc2oc3cc(O)c(CC=C(C)C)c(O)c3c(=O)c2c1CC=C(C)C,-80.8% (active)
8,N[C@@H](CC(=O)Nc1ccc(Oc2cc(F)c(F)cc2Br)cc1)C(=O)O,7.4% (inactive)
9,CC(=O)O.CC(=O)O.[Cl][Pt+2][Cl].[NH-]C1CCCCC1.[NH2-],1.41% (inactive)
10,CCOCCn1c(C2CCN(CCc3ccc(C(C)(C)C(=O)O)cc3)CC2)nc2ccccc21,20.9% (inactive)
11,O=C(NC1CCN(Cc2ccccc2)CC1)c1ccc(I)cc1,21.8% (inactive) and 21.3% (inactive)
12,COC(=O)C1=C(C)NC(C)=C([N+](=O)[O-])[C@@H]1c1ccccc1C(F)(F)F,1.1% (inactive)
13,CC1(C)O[C@@H]2CC3C4C[C@H](F)C5=CC(=O)CC[C@]5(C)C4[C@@H](O)C[C@]3(C)[C@]2(C(=O)CO)O1 (stereo partly drawn),-1.03% (inactive) and -3% (inactive)
14,COc1ccc(C(=O)c2ccc(C)cc2)c(O)c1,154% (inactive) and 98.7% (inactive)
15,CC1(C)[C@@H](O)CC[C@]2(C)[C@H]3C(=O)C=C4[C@@H]5C[C@@](C)(C(=O)O)CC[C@]5(C)CC[C@@]4(C)[C@]3(C)CC[C@@H]12,6.44% (inactive)
16,Nc1nc(=O)n([C@@H]2O[C@H](CO)[C@@H](O)[C@@H]2F)cc1I,9.84% (inactive)
17,Cc1oc(=O)oc1COC(=O)C1=C([C@H]2CCCO2)S[C@@H]2[C@@H]([C@@H](C)O)C(=O)N12,16.9% (inactive)
18,N#Cc1cc(I)c(O)c([N+](=O)[O-])c1,10.2% (inactive)
19,COc1cc2nccc(Oc3ccc(NC(=O)Nc4ccc(F)cc4F)c(F)c3)c2cc1OC,-38.1% (inactive)
20,COc1cc(Nc2ncc(F)c(Nc3ccc4c(n3)NC(=O)C(C)(C)O4)n2)cc(OC)c1OC,-51.7% (inactive) and -21% (inactive)
21,COc1cccc(O)c1O,-4.12% (inactive)

row,SMILES,"activity change, negative = inhibition"
1,CS/C(N)=C(C#N)/C(C#N)=C(\N)SC,1.99% (inactive) and 0.209% (inactive)
2,Cc1ccccc1N1CCN(S(=O)(=O)CC23CCC(C[C@@H]2NC(=O)[C@@H](N)CCS(C)(=O)=O)C3(C)C)CC1 (stereo partly drawn),1.28% (inactive) and 5.87% (inactive)
3,O=C(O)c1cc2cccc([N+](=O)[O-])c2[nH]1,8.58% (inactive)
4,CC1CCCC(C)N1 (stereo not drawn),19.7% (inactive)
5,O=C(O)c1ccc(NC2OCC(O)C(O)C2O)cc1 (stereo not drawn),11.7% (inactive)
6,O=C(NNc1nc2cc(F)ccc2n2cccc12)c1cnccn1,-77.3% (active)
7,NC(=O)C1CSSCCC(=O)NC(CCCCN=C(N)N)C(=O)NCC(=O)NC(CC(=O)O)C(=O)NC(Cc2c[nH]c3ccccc23)C(=O)N2CCCC2C(=O)N1 (stereo not drawn),1.76% (inactive)
8,CC(=O)O[C@@H]1c2c(ccc3ccc(=O)oc23)OC(C)(C)[C@@H]1OC(=O)CC(C)C,-2.35% (inactive)
9,CCOc1ccc(Nc2nc(-c3c(C)nc4ccccn34)cs2)cc1,-74% (active)
10,Cc1occc(=O)c1O,-2.72% (inactive)
11,COc1cc(OC)c(NC(=O)Nc2cc(C)on2)cc1Cl,4.07% (inactive) and 26.1% (inactive)
12,C[C@]12C=CC(=O)C=C1CCC1C2[C@@H](O)C[C@@]2(C)C1CC[C@]2(O)C(=O)CO (stereo partly drawn),1.25% (inactive) and -8.87% (inactive)
13,CO[C@@]1(NC(=O)C2SC(=C(C(N)=O)C(=O)O)S2)C(=O)N2C(C(=O)O)=C(CSc3nnnn3C)CSC21 (stereo partly drawn),5.67% (inactive)
14,CN1CCN(S(=O)(=O)c2ccc(-c3cnc(N)c(C(=O)Nc4cccnc4)n3)cc2)CC1,-77.6% (active)
15,OCc1cncc(F)c1,11.3% (inactive)
16,CCOC(=O)[C@@H](N)CCC(=O)N[C@@H](CSCc1ccccc1)C(=O)N[C@@H](C(=O)OCC)c1ccccc1,-2.09% (inactive)
17,C#C[C@]1(O)CCC2C3CCc4cc(OC5CCCC5)ccc4C3CC[C@@]21C (stereo partly drawn),33.4% (inactive)
18,C=C[C@@H]1C[C@]1(NC(=O)[C@@H]1C[C@@H](Oc2ncc(OC)c3ccc(Cl)cc23)CN1C(=O)[C@@H](NC(=O)OC(C)(C)C)C(C)(C)C)C(=O)NS(=O)(=O)C1CC1,-73.7% (active)
19,CC1(C)C(=O)C=C[C@@]2(C)C1CC(=O)[C@]1(C)C2CC[C@@]2(C)[C@H](c3ccoc3)OC(=O)[C@H]3O[C@]321 (stereo partly drawn),30.3% (inactive)
20,C=C[C@@]1(C)CC(=O)[C@]2(O)[C@@]3(C)[C@@H](O)CCC(C)(C)[C@@H]3[C@H](O)[C@H](OC(=O)CCCN3CCN(C)CC3)[C@@]2(C)O1,-10.4% (inactive)
21,CCCc1c(OCCCCc2nn[nH]n2)ccc(C(C)=O)c1O,3.01% (inactive)

row,SMILES,"activity change, negative = inhibition"
1,COC(=O)C1=C(C)NC(C)=C(C(=O)O[C@@H]2CCCN(Cc3ccccc3)C2)[C@@H]1c1cccc([N+](=O)[O-])c1,23.7% (inactive)
2,CC1(C)O[C@@H]2CC3C4CCC5=CC(=O)CCC5(C)C4(F)C(O)CC3(C)[C@]2(C(=O)CCl)O1 (stereo partly drawn),-3.24% (inactive) and 2.55% (inactive)
3,CC(C)(C)c1cc(C(C)(C)C)c(NC(=O)c2c[nH]c3ccccc3c2=O)cc1O,-81.7% (active)
4,CC(=O)O[C@H]1C[C@@H](OC(C)=O)C(C)(C)C2C[C@@H](OC(C)=O)[C@]3(C)C(CC[C@@]4(C)[C@H](c5ccoc5)OC(=O)[C@H]5O[C@]543)[C@]21C (stereo partly drawn),0.452% (inactive)
5,C=CC(C)(C)c1cc(/C=C/C(=O)c2ccc(O)cc2)c(OC)cc1O,187% (inactive)
6,CCCCC(C=O)NC(=O)C(CC(C)C)NC(=O)OCc1ccccc1 (stereo not drawn),10.2% (inactive)
7,CC(=O)O[C@]1(C(C)=O)CC[C@H]2[C@@H]3CCC4=CC(=O)CCC4=C3[C@@H](c3ccc(N(C)C)cc3)C[C@@]21C,-58.3% (inactive)
8,CN(Cc1ccccc1)Cc1ccccc1,16.3% (inactive)
9,C[C@@H](Oc1cc(-n2cnc3ccc(CN4CCN(C)CC4)cc32)sc1C(N)=O)c1ccccc1C(F)(F)F,-75.7% (active)
10,c1ccc(-c2nc3ccccc3[nH]2)cc1,279% (inactive)
11,CN1C[C@H](C(=O)N[C@]2(C)O[C@@]3(O)[C@@H]4CCCN4C(=O)[C@H](Cc4ccccc4)N3C2=O)C[C@@H]2c3cccc4[nH]cc(c34)C[C@H]21,5.44% (inactive) and 2.08% (inactive)
12,O=C(Cc1ccc(-c2ccc(OCCN3CCOCC3)cc2)cn1)NCc1ccccc1,-55.5% (inactive)
13,CC(=O)O[C@]1(C(C)=O)CCC2C3C=C(Cl)C4=CC(=O)CC[C@]4(C)C3CC[C@@]21C (stereo partly drawn),2.15% (inactive) and -3.18% (inactive)
14,Cc1cc(C2CCCCC2)n(O)c(=O)c1,-76.5% (active) and -74.6% (active) and -92.8% (active)
15,CC(C)(C)CC(=O)OCC(=O)[C@@]1(O)CCC2C3CCC4=CC(=O)C=C[C@]4(C)C3[C@@H](O)C[C@@]21C (stereo partly drawn),-8.37% (inactive)
16,CN(CCOc1ccc(CC(Nc2ccccc2C(=O)c2ccccc2)C(=O)O)cc1)c1ccccn1 (stereo not drawn),1.37% (inactive)
17,CC[C@H](C)[C@H]1O[C@]2(CC[C@@H]1C)C[C@@H]1C[C@@H](C/C=C(\C)[C@@H](O[C@H]3C[C@H](OC)[C@@H](O[C@H]4C[C@H](OC)[C@@H](O)[C@H](C)O4)[C@H](C)O3)[C@@H](C)/C=C/C=C3\CO[C@@H]4[C@H](O)C(C)=C[C@@H](C(=O)O1)[C@]34O)O2,-65% (inactive) and -79.5% (active)
18,CCc1cnn2c(NCc3ccc[n+]([O-])c3)cc(N3CCCC[C@H]3CCO)nc12,-74.2% (active)
19,CC1=CC2C(CC1=O)C(C)=CCC2C(C)C (stereo not drawn),4.22% (inactive)
20,C=C[C@@]1(C)CC(=O)[C@@]2(O)[C@](C)(O1)[C@@H](OC(C)=O)[C@@H](O)C1C(C)(C)CC[C@H](O)[C@@]12C (stereo partly drawn),6.95% (inactive)
21,CN(CCOP(=O)(O)O)C(=N)N,22.7% (inactive) and 1.51% (inactive)
